In the library only some 3.5% were active in any assay of this set; here they are far more common.
mHTT CaM bind – inhibitors of human mutant huntingtin-calmodulin interaction; actives 3.6% (n = 190,000); AlphaScreen His-mHTT/GST-CaM binding, luminescence; P42858; AID 1671202; inhibition, % at 15 µM;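 note: 0% = both proteins with DMSO and 100% = one protein alone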
Pf apPOL inh – Pf-apPOL DNA polymerase inhibition; Recombinant Pf-apPOL, molecular beacon fluorescence, 1.5 h; inhibition, % at 10 µM; actives 0.25% (n = 210,000)
* marks the source's active call; other numbers are inactive results; nt = not tested or not shown; ! = not active in a repeat. Cut-off read from the data, not from the text of the source: active = inhibition above about 50%; inactive = the rest.

SMILES	mHTT CaM bind	Pf apPOL inh
CNC(=O)N1CCCC(c2cccc(C(=O)NCc3ccccc3F)c2)C1 (centres undefined)	1.0	-4.1
CC(Nc1ccccc1)c1ccccc1O (centres undefined)	3.4	0.1
Cc1ccc(C2=NNC3(S2)C(=O)Nc2ccc(C)cc23)cc1 (centres undefined)	100.0*	0.2
Cc1cc(N2CCN(C(=O)c3cccs3)CC2)c(F)cc1[N+](=O)[O-]	5.1	3.1
COc1ccc(C=C2Oc3cc(OCC(C)=O)ccc3C2=O)cc1	8.7	1.9
CC(C)C[C@@H](CO)N(Cc1ccccc1)S(=O)(=O)N(Cc1ccccc1)[C@H](CO)CC(C)C	93.2*	-1.7
O=C(NCCc1cccnc1)c1ccc(N2CCNC(c3ccccc3)C2)nc1 (centres undefined)	-2.9	1.6
Cc1cccc(NC(=O)N2CCC(c3cc(N)on3)CC2)c1C	-8.8	-3.5
Cn1cc(CN2CCN(C(=O)c3ccc(F)c(F)c3)CC2)ccc1=O	-6.4	-7.1
Cc1ccc(CN2CC(C(N)=O)C(c3ccccn3)C2)cc1 (centres undefined)	3.3	2.2
CCc1ccccc1NC(=O)c1ccc2[nH]c3c(c2c1)CN(C(C)=O)CC3	22.0	-0.9
O=c1[nH]c2c(n1-c1ccccc1)C=Nc1ccccc1N2	5.0	1.9
O=C(c1cc(C2CC2)n(C2CCS(=O)(=O)C2)n1)N1CCN(c2cccc(Cl)c2)CC1 (centres undefined)	84.3*	-3.3
CCc1onc(C)c1C1CCCN1C(=O)Nc1ccc(C)c(C)c1 (centres undefined)	-7.3	-4.6
COc1ccc(N2C(=O)CC(NCCc3ccccc3OC)C2=O)cc1 (centres undefined)	-5.5	0.7
COc1ccc(CNC(=O)c2cc3c(n2C)CCN(Cc2ccc(F)cc2)C3)cc1	30.6	-3.3
CCc1onc(C)c1C1CCCN1C(=O)c1c(F)cccc1F (centres undefined)	-3.1	2.2
COc1ccc(C2CCC3(CCC(=O)N3CCOC(=O)C(C)C)CC2)cc1 (centres undefined)	23.2	-9.2
O=C(CN1CCc2ccccc2C1C(=O)N1CCCCC1)Nc1ccc(F)c(F)c1 (centres undefined)	-3.2	-1.1
Cn1c(=O)c2c(ncn2CC(=O)Nc2nc(-c3ccc(Br)cc3)cs2)n(C)c1=O	12.2	8.4
Cc1ccc(-c2nc(-c3cccc(-c4ccn[nH]4)c3)no2)cc1	13.2	2.2
CCN1c2ccccc2NC2N=C(OC)C(c3ccccc3)C21 (centres undefined)	41.0	-2.3
O=C(c1ccccc1F)N1CCN(C2=NN=C(c3ccccc3)CS2)CC1	92.5*	-6.6
COCCN=C1Nc2ccccc2NC12CCCN(C(=O)c1ccc(OC)c(OC)c1)C2 (centres undefined)	5.6	-0.8
N#CC1=C(N)SC(N)=C(C#N)C1c1ccc(Cl)c([N+](=O)[O-])c1	77.0*	-5.1
SMILES	mHTT CaM bind	Pf apPOL inh
Cc1ccc(-c2ccc(CN3C(C(C)C)C(=O)N(Cc4cn(CCC5OCCO5)nn4)CCS3(=O)=O)cc2)c(C)c1 (centres undefined)	73.6*	-3.2
CCC(=O)Nc1ccc2c(c1)CC(C(=O)NCCOC)CO2 (centres undefined)	-4.0	7.6
CCn1c(-c2cc(NC(=O)C3CC3)n[nH]2)cc2c(OC)cccc21	50.3*	-5.4
COc1ccc(C2C3=C(Nc4ncnn42)c2ccccc2OC3c2cccc(OC)c2)cc1 (centres undefined)	56.0*	-5.1
COc1ccc(S(=O)(=O)Nc2ccc(Br)c(C(F)(F)F)c2)cc1OC	nt	-1.3
COc1ccc(CC(=O)Nc2sc3c(c2C(N)=O)CCCCCC3)cc1OC	5.5	-1.4
Cc1ccnc(SCC(=O)N2CCc3ccccc3C2)n1	-5.0	-43.0
Cc1ccc(C)c(NC(=O)C2CC(=O)N(CCc3c[nH]c4ccc(Cl)cc34)C2)c1 (centres undefined)	66.7*	0.7
CC1(C)CC(=O)C2=C(C1)N=C1c3ccccc3C(=O)C1C2c1ccc(O)c(O)c1 (centres undefined)	48.0	11.7
NNc1nc2ccccc2s1	85.9*	-4.3
CCN(CC)CCNC(=O)c1c(O)c2cc(F)cc3c2n(c1=O)C(C)CC3 (centres undefined)	61.0*	-77.6
CCCc1noc(-c2cccnc2N2CCCN(C(=O)c3ccc(OCC)cc3)CC2)n1	-11.6	-4.3
Cc1cc(C)c(S(=O)(=O)N2CCCC(C)(C(=O)NCc3ccc(F)cc3)C2)c(C)c1 (centres undefined)	91.3*	-3.6
O=C1Nc2ccc(F)cc2/C1=C\c1c(Cl)cccc1Cl	100.0*	-3.4
Cc1cccc(N(C)C(=O)CN(C)S(=O)(=O)c2ccc3[nH]c4c(c3c2)CCCC4)c1	62.3*	-3.6
Cn1c(SCc2nc3ccccc3[nH]2)nnc1-c1ccc(NC(=O)c2ccccc2Cl)cc1	0.9	-7.9
C=C1CCN([C@@H](CC(C)C)C(=O)N2CCOCC2)S(=O)(=O)c2ccccc21	9.3	-0.8
Cc1cccc(C(=O)Nc2c3c(nn2-c2ccc([N+](=O)[O-])cc2)CSC3)c1	19.0	-6.0
Cc1cc(S(=O)(=O)n2nnc3ccccc32)c(C)cc1Br	-3.0	-3.5
O=C(C1CCC1)N1CCCC(c2ccnc(Nc3ccccc3)n2)C1 (centres undefined)	24.2	-2.5
Cc1ccc(Cl)cc1NS(=O)(=O)c1cccc2c1C(=O)c1ccccc1C2=O	8.0	13.0
COc1ccc(CC(=O)N2CCCC2c2nc(-c3ccc(OC)cc3)no2)cc1 (centres undefined)	9.7	-3.6
Cn1cc(C(c2ccco2)c2cn(C)c3ccccc23)c2ccccc21	58.0*	5.2
O=C(c1ccccc1C(=O)N1CCc2ccccc2C1)N1CCc2ccccc2C1	9.3	0.0
COc1cc(/C=C2/SC(c3ccccc3)=NC2=O)cc(Br)c1O	96.0*	1.9

Screening results: PubChem BioAssay, University of Kansas High Throughput Screening Laboratory
